Assay results as given in PubChem BioAssay AID1159506 (National Center for Advancing Translational Sciences (NCATS), 2015).
Over roughly 59,000 sequences, the read-out has its median near -0.00055; the lowest 2% begin near -2. The full list was thinned out, with the lowest values kept by preference.

Experiment: Identification of proteins required for the processing of the EWS-FLI1 nascent transcript;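 also: robust z of luciferase light less the median z of siRNAs with the same seed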
Details: TC32 Ewing sarcoma NR0B1-luc vs CMV-luc (EWS-FLI1 target promoter against control promoter), 48 h; screened at 20 nM (by protocol)
Procedure, shortened: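 Genome-wide siRNA screen (Ambion v4.1, three siRNAs per gene, 20 nM final, RNAiMax) in Ewing sarcoma TC32 cells carrying NR0B1-promoter or CMV-promoter luciferase; OneGlo luciferase read 48 h post-transfection. Data normalized, z-score-MAD transformed and seed-adjusted.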

In order of rising seed-corrected z-score:
1. UAUUAGACAGAACUCUUGG against TNRC6C  -14.8
2. UAGGUCAAGAUAACCAUGC against OR8K1  -13.9
3. UGAGAGAUAAUUUUGGGAG against SPDYC  -12.8
4. UAUAUCGACAGCUCAGCUC against SUPT6H  -4.43
5. AUACCUGCUAAUGUCAUCC against ERCC6  -3.8
6. UGAGUGCUUACUGGUUUGC against C9orf47  -3.58
7. AUAGCUUCCACUUUAGCGG against KDM5A  -3.29
8. UGAGUUUCCAGGCUAUCAC against CCDC122  -2.99
9. UUUCAGCUUCUUGUACUGG against ROCK1P1  -2.99
10. UUGUAUUCCCUUGUGGUCC against KHDRBS1  -2.93
11. AAGGUUGCUAUACGUGGGC against C19orf35  -2.85
12. UUGACUAUAACCUGAAGCC against OTX2  -2.79
13. UUCUUGGUAAGAUCGAGAG against RNF43  -2.77
14. UCCACUAUUACAACAGCCC against SFPQ  -2.65
15. AAGGUGUCGAUGUCCAUGG against MSLNL  -2.6
16. UGGUUUGUCAGCGGGAUUC against MINK1  -2.53
17. AAUCUUCAAACAGCCGCUC against CHRNA3  -2.52
18. UUGGGUGUCAGGAUCUCGU against MYH14  -2.4
19. UUGGGUAGUAGCAUAGCCU against SYNC  -2.19
20. UACAGGGUCAGGGAGAGGU against PTPN6  -2.18
21. UGACUAAGAACUGUAUCCC against CC2D2B  -2.16
22. UAUGUGACGAGGGUCAUGC against THBS1  -2.07
23. AAUCCCAAAACCUUCUCGC against TPRG1L  -2.07
24. UGUACAGAGAGGGCAUGUG against BAIAP2L2  -1.82
25. UUAUAGUAUGCAGGAAUGG against FAM150B  -1.67
26. UGCUGAAUAGGUCCAAUCC against HERPUD1  -1.46
27. UGACAUGUCCUCAACAUCA against TMEM91  -1.41
28. UUGGGCAUAAUGGAAGCUG against EIF2B2  -1.39
29. AUGUUUUUCAAGUAGCUUC against CDRT4  -1.38
30. UAUUUCUCGAUUAUCUUCA against ICA1L  -1.21
31. UAAUUUCAAGCCGAUCUUC against EIF3H  -1.14
32. UUUGUGCUGCUUGUUCUCG against ADCK3  -1
33. AGUGUAACAGACAUCAUGC against DLAT  -0.966
34. UGAGCUACAUGUGAAGGCC against ZNF35  -0.965
35. UUCUAAACAACUCUUGGAC against RPUSD4  -0.962
36. UUGGUAUCCAAAGACGAUG against RTKN2  -0.918
37. UUCUGCGUCACUUUCUACC against CRNKL1  -0.902
38. UCGGUGAUGAGGCUGAUCC against G6PC3  -0.843
39. AAAGAUCAAAUCUGAUUCC against MRPL19  -0.8
40. UUGAGGGCAGAAGUACACU against FAM231D  -0.76
41. UCCAUUACAAUCGACCUUU against PROK2  -0.664
42. UUGUAUACAACCUAUCAAC against B4GALT6  -0.657
43. UAAGAUCCGAGUCACUAUC against RPH3AL  -0.639
44. UUUUCGGCGUGUAUCCUCG against CHMP1B  -0.617
45. AACAUAACAGUUGAAGUGA against TMEM244  -0.604
46. UUAGAUUUCUCCCUCGGUG against ZNF136  -0.576
47. UUGAUUUCCACUCCUUUUG against SGCD  -0.522
48. UACAUCUCCAGGGUCAGCG against CALY  -0.514
49. AUCCGAACACCCAUAAGCC against POLK  -0.479
50. AUAUGUUCAAGGUGAUUCG against OR6K2  -0.456
51. UGUCUAAUAAACAAGUUAC against DNA2  -0.418
52. AAAAUAAUCGAUGUGAUUU against FOXI3  -0.41
53. UUCUGGUUAGUCAUAUUGG against HDAC1  -0.41
54. UCUCCGAUGAGAGCUUUGG against GNS  -0.354
55. UGCAUGAAUAGAGUCGGCG against RAB22A  -0.347
56. UGGAUAAUCAGGAUGGUCC against AKR1C4  -0.343
57. UGGUUGAUCAAUGCGAUAG against C11orf54  -0.331
58. AUAGGUACUACAUAUGAGC against DSC2  -0.323
59. UGUUGCAUUCUUGUCAUCC against CRAMP1  -0.303
60. UCCUCCCUAACAAAUAGGC against NUDT16  -0.295
61. UUUCGAAGUUGCAUGGUUG against KDM5D  -0.291
62. UGCUUUGUCGUAAUCUUCC against UNC45A  -0.29
63. AUCACUCUCACAUACAUGG against RCAN1  -0.288
64. UUCUUAUCAAGAAUAGUCC against PTER  -0.285
65. UUCCCGUUCAUUUUGCAAC against ASZ1  -0.283
66. UCGGAUGUAUCUGAGGUGC against DCAF8L1  -0.269
67. UUUCAUAGAUUAGCACUCC against PRKACB  -0.257
68. UACAAUACUAUUUCGAAUC against ZNF44  -0.235
69. UCAGGUACAAUUCUGAUUC against KRT38  -0.223
70. AAGGGCAAAGGAGUGAGGC against LOC100289495  -0.199
71. UCUUAGACCCUGGAGGUGG against TBRG4  -0.178
72. AUCGCGAACACUAACGUAC against SUB1  -0.141
73. UCUGGUAUCAGAAAGUUCG against BBS7  -0.128
74. UGUAUCUCGAUCUUCACCG against STRN  -0.0881
75. UUCAGUUCUAGAGGUCUGC against TMEM53  -0.0791
76. AGCUAUAUUAUUCACAGCC against BTF3L4  -0.0759
77. UUUCGAACACGAAACAUUC against LOC340089  -0.0497
78. UCUAAUUCUGCGGCUUUUC against SCAMP1  -0.0112
79. ACAGAUAUAGGAGAAAGCC against NUMBL  0.00267
80. UUUACGUCGUUCUUCUUCC against TXLNG  0.0162
81. UGAGUGAUAGUCUAGACUC against SOX9-AS1  0.0191
82. UCAAAUACUGGUCGAAUUC against SOX7  0.0233
83. AAUGCGAUUAUUGUCUGUC against CCT3  0.0264
84. UUAAUUCUAUUCGAUCAUC against MNS1  0.033
85. AACACUAUUUAGCUCAUUC against TARBP1  0.0464
86. UAUCGUGAAACAGACUUCC against SND1  0.0523
87. UCUGCGACUCCUGUUCUGC against WRBP1  0.0575
88. UCUUAUGUUGGUGUUGUUC against SMOC1  0.0653
89. UUUCAAUCCUGUAAGGGUC against CDC23  0.07
90. UUACGUUCAGAGUCUAUCG against C17orf75  0.0852
91. UAGGAAUCCUCGUUUAGUG against YWHAH  0.112
92. UCGGUUGUAUAUGUCAUCC against KIAA0100  0.141
93. UUCUCGUCUAGUUUGCAUC against SH3RF3  0.155
94. AAACCCUUCACAGUCUUGG against LOC388955  0.158
95. UCUUCGAACUGAAUGAGUG against ME2  0.165
96. AAAUAUAUAGGGCAUCCAG against PLEKHM1P1  0.174
97. AUUGUUUGUGGUAUUGUAG against CRHR1  0.211
98. UUUGUAAGGUUGCUGAUCG against CLIP1  0.221
99. AAACAGUCCAUUAACUUCU against RBM38  0.257
100. ACUUGGAAAUCUCUUUUCG against FAM117A  0.27
101. ACAGUUAGUAUUGUACUUG against ZNF280C  0.315
102. UUUGGGUCAACGGUGAGGU against KIAA2012  0.316
103. AUACUGAAAAUAGUACAUG against KMT5A  0.332
104. UCAUAUGGAACUCUAAAGC against PIK3CG  0.358
105. UGCAGUACCAGGUUCAGGG against DOK1  0.361
106. UUAUCGUCAUGGUAAACAC against GXYLT1  0.378
107. UCGUUGAUCACAAUUAGCU against ADAM11  0.436
108. UUUGGGACAAGGCACAAGC against PRKCDBP  0.468
109. UAAGCAACAGGAGCUCAGU against KRT6B  0.507
110. UAUGGUUACAAAGGGAACU against ZNF669  0.508
111. UUACUUUCUUCAACCAAAG against TRMT6  0.527
112. UCUUCUCUAAGUCUAGGUC against POM121  0.532
113. UUAGGUAACGGAAACGGGC against LDHC  0.562
114. UUGUUGAUCACUUUGACGG against IKZF3  0.604
115. AUACCGAAAACCUUCGCCC against ABCA3  0.623
116. UUUGAGUACUCCAAGAUGU against C20orf96  0.627
117. UAGCCUAUCAAUGAAACCU against ZNF222  0.694
118. UUCGCUUCCAGUUCACCUC against MBOAT1  0.704
119. UCAGUAUCCAGGUCAGUGC against LEMD2  0.794
120. UUUAUUUAGGGAGCUCCAG against ETHE1  0.835
121. UUCACUGAUCUGAAAGUUG against NAA10  0.839
122. UCACUGUGCAUUUCUCCAC against GUCD1  0.93
123. AAAUCAACCAAUUAAAGUC against LOC403323  1.01
124. UUGGUAUUGAUCGUUUAUG against DCUN1D1  1.03
125. UAGAUGCUCAGGGAUCACC against AS3MT  1.06
126. UUUACUGGGAUAGUUAAUC against C2CD4A  1.08
127. UUAUUUUGAAUAGCCUUCC against SERBP1  1.09
128. UGUUCAAUCUUGGAGCUGG against LRRC8E  1.15
129. UCUUUGACAAGGACCCUUC against G2E3  1.23
130. UUAACUUGUUGUAUUGCUG against CCDC109B  1.36
131. AUAUGAUUCCCAAUUAAUG against TMEM119  1.74
132. AUAGUGUAAAGAACAUCCG against HNRNPL  2.46
